Data from the supplement of paper PMC10849652.
About 8,800 targets were measured; listed, in parts, are those with a hit and a random draw of the rest. About 0.5% of all pairs of compound and target were hits.

The targets below were run with O=C(CCCCCCC(=O)Nc1ccccc1)NO [vorinostat] (assay: log2 fold change, soluble protein after heating vs DMSO (PISA); higher = thermal stabilisation; K562 lysate, 10 uM; active = over 0.2 and 3.5 SD of the protein, either way, in both replicates (recomputed)).
Procedure, shortened: (§1)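 The values are log-two fold changes in thermal stability compared with solvent controls and come from duplicates. They were obtained by TMTpro 16plex LC-MS/MS, with channel sums equalised, on the supernatant after 21,000xg for 90 min. That supernatant came from crude K562 extract at 1 mg/mL protein treated with 10 μM compound for 30 min, heated for 3 min across 48°C-58°C, pooled and brought to 0.5% NP-40 at 4°C.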

Chain of UniProt P13994 (P13994 whole entry, looked up): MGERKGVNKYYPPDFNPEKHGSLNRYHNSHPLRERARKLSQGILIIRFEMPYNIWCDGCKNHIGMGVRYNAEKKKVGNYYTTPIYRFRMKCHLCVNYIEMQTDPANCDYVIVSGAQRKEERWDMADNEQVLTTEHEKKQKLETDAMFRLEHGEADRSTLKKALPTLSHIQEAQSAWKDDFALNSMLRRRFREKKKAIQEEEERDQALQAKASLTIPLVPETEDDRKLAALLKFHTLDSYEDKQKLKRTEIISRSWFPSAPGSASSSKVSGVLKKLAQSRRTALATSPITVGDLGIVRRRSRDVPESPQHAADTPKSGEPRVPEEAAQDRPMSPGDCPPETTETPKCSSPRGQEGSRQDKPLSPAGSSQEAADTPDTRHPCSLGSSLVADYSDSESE
Chain of UniProt O60508 (O60508 whole entry, looked up): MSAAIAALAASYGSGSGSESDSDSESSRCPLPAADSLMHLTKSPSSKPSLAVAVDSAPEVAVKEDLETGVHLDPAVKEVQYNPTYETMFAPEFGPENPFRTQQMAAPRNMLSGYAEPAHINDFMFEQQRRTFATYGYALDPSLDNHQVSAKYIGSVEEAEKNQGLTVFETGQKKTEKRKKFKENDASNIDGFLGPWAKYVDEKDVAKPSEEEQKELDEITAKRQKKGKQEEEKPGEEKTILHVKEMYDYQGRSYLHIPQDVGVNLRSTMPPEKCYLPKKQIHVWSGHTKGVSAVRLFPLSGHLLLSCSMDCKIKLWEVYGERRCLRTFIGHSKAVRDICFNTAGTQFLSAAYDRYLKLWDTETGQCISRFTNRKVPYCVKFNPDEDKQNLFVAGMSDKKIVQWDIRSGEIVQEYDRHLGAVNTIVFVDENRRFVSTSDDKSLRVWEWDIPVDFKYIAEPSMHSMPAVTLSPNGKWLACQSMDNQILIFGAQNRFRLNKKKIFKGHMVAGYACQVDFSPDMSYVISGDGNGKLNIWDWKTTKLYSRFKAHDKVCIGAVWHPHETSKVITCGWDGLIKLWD
Chain of UniProt Q9NZM4 (Q9NZM4 whole entry, looked up): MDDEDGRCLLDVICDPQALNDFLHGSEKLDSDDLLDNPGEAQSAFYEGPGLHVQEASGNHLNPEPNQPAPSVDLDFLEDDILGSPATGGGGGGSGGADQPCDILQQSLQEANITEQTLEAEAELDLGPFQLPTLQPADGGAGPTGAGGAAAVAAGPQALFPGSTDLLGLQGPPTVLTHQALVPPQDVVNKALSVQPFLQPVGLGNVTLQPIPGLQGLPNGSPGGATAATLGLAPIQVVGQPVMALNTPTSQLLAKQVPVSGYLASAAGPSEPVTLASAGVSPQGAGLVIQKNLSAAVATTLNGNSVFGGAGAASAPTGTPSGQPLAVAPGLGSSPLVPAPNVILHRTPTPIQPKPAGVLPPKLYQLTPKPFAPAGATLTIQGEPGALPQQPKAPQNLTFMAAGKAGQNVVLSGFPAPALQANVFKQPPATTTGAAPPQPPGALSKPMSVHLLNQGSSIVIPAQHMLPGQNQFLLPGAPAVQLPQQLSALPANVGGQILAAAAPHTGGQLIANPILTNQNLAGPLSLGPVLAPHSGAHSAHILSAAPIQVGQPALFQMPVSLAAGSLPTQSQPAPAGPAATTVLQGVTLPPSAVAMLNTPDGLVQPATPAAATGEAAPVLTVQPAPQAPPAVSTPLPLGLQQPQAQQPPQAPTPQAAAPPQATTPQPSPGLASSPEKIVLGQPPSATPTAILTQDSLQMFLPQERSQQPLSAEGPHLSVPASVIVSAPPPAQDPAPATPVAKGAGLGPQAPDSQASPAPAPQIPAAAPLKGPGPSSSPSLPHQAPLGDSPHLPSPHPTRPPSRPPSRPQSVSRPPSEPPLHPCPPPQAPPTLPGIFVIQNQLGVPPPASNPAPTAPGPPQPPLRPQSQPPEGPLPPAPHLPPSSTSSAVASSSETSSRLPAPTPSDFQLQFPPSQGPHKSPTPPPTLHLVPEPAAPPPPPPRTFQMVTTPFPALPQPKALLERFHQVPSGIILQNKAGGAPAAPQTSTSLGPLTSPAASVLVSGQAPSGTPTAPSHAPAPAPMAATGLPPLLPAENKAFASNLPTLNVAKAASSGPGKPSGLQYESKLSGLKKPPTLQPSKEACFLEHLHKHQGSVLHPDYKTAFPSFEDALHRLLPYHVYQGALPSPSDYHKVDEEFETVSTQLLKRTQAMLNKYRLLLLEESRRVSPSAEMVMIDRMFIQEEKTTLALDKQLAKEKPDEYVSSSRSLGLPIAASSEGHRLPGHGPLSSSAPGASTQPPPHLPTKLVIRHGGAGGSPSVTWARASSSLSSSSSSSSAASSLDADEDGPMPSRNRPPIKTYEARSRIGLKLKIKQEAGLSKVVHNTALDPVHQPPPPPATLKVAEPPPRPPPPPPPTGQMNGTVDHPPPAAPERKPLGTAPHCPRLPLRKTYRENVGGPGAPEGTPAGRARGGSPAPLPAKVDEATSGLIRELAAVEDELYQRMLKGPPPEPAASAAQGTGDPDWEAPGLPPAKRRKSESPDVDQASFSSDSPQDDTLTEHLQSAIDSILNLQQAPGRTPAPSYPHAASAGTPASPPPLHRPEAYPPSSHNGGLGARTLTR
Chain of UniProt Q9C0D2 (Q9C0D2 whole entry, looked up): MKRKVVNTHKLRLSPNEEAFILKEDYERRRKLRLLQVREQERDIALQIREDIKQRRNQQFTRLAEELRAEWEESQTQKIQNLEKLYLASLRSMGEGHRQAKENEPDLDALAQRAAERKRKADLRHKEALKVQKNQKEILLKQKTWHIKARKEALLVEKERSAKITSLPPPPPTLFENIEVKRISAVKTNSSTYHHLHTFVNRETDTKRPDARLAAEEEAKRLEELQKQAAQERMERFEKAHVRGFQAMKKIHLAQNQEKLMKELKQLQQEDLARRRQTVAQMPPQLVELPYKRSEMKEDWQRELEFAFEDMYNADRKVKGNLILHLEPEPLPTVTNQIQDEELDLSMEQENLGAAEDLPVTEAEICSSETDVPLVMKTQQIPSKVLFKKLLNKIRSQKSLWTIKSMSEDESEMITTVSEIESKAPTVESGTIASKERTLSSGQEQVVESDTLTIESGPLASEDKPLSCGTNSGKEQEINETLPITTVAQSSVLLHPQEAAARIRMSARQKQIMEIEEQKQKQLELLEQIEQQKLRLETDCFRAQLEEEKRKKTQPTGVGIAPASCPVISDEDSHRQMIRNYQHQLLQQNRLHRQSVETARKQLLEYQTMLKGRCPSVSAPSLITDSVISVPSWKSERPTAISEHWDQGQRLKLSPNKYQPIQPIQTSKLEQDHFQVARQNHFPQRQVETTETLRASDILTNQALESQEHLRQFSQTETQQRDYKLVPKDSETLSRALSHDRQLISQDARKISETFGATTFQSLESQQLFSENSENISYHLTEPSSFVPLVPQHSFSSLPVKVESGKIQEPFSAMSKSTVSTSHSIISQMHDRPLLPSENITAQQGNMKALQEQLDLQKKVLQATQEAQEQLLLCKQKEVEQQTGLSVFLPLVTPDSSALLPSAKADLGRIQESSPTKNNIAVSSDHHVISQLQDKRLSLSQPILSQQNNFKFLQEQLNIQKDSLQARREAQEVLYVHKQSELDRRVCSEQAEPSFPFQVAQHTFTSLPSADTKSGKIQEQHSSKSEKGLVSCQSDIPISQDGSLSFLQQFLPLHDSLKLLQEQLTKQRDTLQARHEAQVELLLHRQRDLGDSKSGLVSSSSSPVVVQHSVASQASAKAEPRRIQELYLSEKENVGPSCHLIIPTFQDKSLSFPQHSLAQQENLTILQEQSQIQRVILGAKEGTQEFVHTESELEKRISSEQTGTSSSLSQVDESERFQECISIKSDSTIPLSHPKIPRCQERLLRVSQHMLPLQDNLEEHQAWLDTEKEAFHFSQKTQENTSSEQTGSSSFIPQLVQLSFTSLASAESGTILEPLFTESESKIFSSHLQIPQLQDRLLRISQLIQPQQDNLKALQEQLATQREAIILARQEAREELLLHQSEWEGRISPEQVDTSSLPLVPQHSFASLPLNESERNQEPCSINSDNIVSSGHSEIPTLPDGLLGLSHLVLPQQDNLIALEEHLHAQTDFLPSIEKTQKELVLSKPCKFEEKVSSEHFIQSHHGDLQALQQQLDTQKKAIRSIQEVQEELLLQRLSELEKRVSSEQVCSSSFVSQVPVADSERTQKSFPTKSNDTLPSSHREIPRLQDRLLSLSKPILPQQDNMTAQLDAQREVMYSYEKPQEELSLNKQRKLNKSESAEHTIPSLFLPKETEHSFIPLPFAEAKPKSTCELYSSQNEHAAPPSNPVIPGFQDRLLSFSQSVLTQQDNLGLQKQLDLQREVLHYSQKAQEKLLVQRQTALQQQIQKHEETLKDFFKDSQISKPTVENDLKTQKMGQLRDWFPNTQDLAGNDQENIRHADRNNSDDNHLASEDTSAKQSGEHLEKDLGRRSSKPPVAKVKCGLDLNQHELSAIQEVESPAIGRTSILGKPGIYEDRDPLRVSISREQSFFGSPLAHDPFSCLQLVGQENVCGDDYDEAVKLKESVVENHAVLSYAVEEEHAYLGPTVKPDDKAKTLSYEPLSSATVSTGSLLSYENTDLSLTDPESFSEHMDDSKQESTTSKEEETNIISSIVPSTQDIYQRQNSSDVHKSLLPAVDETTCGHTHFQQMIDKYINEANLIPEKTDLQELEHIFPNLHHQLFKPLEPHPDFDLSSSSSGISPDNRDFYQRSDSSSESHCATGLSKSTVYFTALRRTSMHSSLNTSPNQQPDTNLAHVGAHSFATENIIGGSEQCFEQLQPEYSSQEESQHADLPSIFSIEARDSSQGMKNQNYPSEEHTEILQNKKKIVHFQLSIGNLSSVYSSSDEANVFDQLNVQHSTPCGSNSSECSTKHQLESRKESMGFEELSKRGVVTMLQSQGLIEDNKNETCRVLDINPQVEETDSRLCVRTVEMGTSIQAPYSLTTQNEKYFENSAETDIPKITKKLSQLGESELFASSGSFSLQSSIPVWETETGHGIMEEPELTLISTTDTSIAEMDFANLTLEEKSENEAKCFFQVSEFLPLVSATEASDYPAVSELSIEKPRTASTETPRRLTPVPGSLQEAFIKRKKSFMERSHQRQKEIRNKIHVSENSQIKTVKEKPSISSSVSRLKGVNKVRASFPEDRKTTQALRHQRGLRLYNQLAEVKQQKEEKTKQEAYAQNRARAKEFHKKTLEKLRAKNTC

log2 fold change, inactive:
CEP57L1 (UniProt Q8IYX8) -0.23
BICRA (UniProt Q9NZM4) 0.11
CASP7 isoform 3 (UniProt P55210) -0.254
CCDC32 isoform 2 (UniProt Q9BV29) 0.058
C6orf120 (UniProt Q7Z4R8) 0.273
ATP6V1B1 (UniProt P15313) 0.083
BUD13 (UniProt Q9BRD0) 0.136
CDK13 (UniProt Q14004) -0.088
BNIP3 (UniProt Q12983) 0.066
CANX isoform 2 (UniProt P27824) 0.131
B3GALT6 (UniProt Q96L58) 0.218
CDK1 (UniProt P06493) -0.049
CEP295 isoform 3 (UniProt Q9C0D2) -0.004
CAD (UniProt H7BZB3) -0.54
CCDC130 (UniProt P13994) -0.003
CDCA8 (UniProt Q53HL2) 0.13
C18orf25 isoform 2 (UniProt Q96B23) -0.034
CCND3 (UniProt P30281) -0.051
CDK11A (UniProt Q9UQ88) -0.329
CDC40 (UniProt O60508) 0.08

log2 fold change, active:
ATG4A (UniProt Q8WYN0) -0.543
C9orf72 (UniProt Q96LT7) 0.919
BTRC (UniProt Q9Y297) -0.342
C8orf88 (UniProt P0DMB2) -0.455
C15orf39 (UniProt Q6ZRI6) -0.513
CDC25A (UniProt P30304) -1.01
CASP9 (UniProt P55211) -0.342

What follows are targets tested with O=C(O)c1ccc2c(c1)nc(Nc1cccc(Cl)c1)c1ccncc12 [silmitasertib] in the same assay as above.
Procedure, shortened: as §1

log2 fold change, inactive:
ATG4A (UniProt Q8WYN0) 0.034
CEP57L1 (UniProt Q8IYX8) 0.133
BICRA (UniProt Q9NZM4) -0.203
CASP7 isoform 3 (UniProt P55210) 0.113
C9orf72 (UniProt Q96LT7) -0.045
BTRC (UniProt Q9Y297) 0.035
CCDC32 isoform 2 (UniProt Q9BV29) -0.044
C6orf120 (UniProt Q7Z4R8) -0.075
C8orf88 (UniProt P0DMB2) 0.056
ATP6V1B1 (UniProt P15313) -0.013
C15orf39 (UniProt Q6ZRI6) 0.008
BUD13 (UniProt Q9BRD0) 0.054
CDK13 (UniProt Q14004) 0.093
BNIP3 (UniProt Q12983) -0.08
CDC25A (UniProt P30304) 0.084
CANX isoform 2 (UniProt P27824) -0.004
B3GALT6 (UniProt Q96L58) -0.029
CEP295 isoform 3 (UniProt Q9C0D2) 0.076
CAD (UniProt H7BZB3) -0.006
CCDC130 (UniProt P13994) 0.173
CDCA8 (UniProt Q53HL2) -0.093
C18orf25 isoform 2 (UniProt Q96B23) -0.067
CCND3 (UniProt P30281) 0.017
CDK11A (UniProt Q9UQ88) 0.049
CDC40 (UniProt O60508) 0.015
CASP9 (UniProt P55211) -0.004

Each target was assayed with O=C1NC(=O)C(c2cnc3ccccn23)=C1c1cn2c3c(cc(F)cc13)CN(C(=O)N1CCCCC1)CC2 in the same assay as above.
Procedure, shortened: as §1

log2 fold change, inactive:
ATG4A (UniProt Q8WYN0) 0.001
CEP57L1 (UniProt Q8IYX8) -0.044
BICRA (UniProt Q9NZM4) -0.076
CASP7 isoform 3 (UniProt P55210) 0.01
C9orf72 (UniProt Q96LT7) -0.015
CCDC32 isoform 2 (UniProt Q9BV29) 0.009
CENPV (UniProt Q7Z7K6) 0.039
C8orf88 (UniProt P0DMB2) 0.024
ATP6V1B1 (UniProt P15313) -0.006
C15orf39 (UniProt Q6ZRI6) -0.025
BUD13 (UniProt Q9BRD0) 0.036
CDK13 (UniProt Q14004) -0.012
BNIP3 (UniProt Q12983) -0.048
CDAN1 (UniProt H3BPZ6) 0.006
CDC25A (UniProt P30304) -0.172
ATE1 (UniProt O95260) 0.028
CANX isoform 2 (UniProt P27824) -0.015
B3GALT6 (UniProt Q96L58) 0.071
CDK1 (UniProt P06493) -0.055
CEP295 isoform 3 (UniProt Q9C0D2) -0.076
CDKL5 (UniProt O76039) 0.011
CCDC130 (UniProt P13994) -0.306
ATPSCKMT (UniProt Q6P4H8) 0
CCND3 (UniProt P30281) 0.086
CDK11A (UniProt Q9UQ88) -0.012
CDC40 (UniProt O60508) 0.005
C3AR1 (UniProt Q16581) -0.013
ATG4D (UniProt Q86TL0) 0.117
CASP9 (UniProt P55211) 0.019
CDC14A isoform 2 (UniProt Q9UNH5) -0.11
CHCHD7 isoform 4 (UniProt Q9BUK0) -0.066
